Inconclusive results are not listed. Values without a mark were called inactive. Activity calls are given as the source filed them. Unless noted, calls come from the whole dose curve; as a rule, active = well fitted cell-killing curve with a large enough effect in the repeat runs; inconclusive = weak or mixed curves, or effect the other way; inactive = flat fitted curve, though single readings scatter.
biological target: Estrogen receptor beta (Homo sapiens) (UniProt Q92731); experiment: qHTS assay to identify small molecule agonists of the estrogen receptor beta (ER-beta) signaling pathway (AID 1259377; active = well fitted activation curve with a large enough effect in the signal ratio in the repeat runs, not every such curve was filed as active; the % refers to the signal ratio); details: ER-beta-UAS-bla HEK293T, beta-lactamase FRET ratio, 16 h; series mostly up to 42.5 µM; activation: at the top concentration
Procedure, shortened: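 ER-beta-UAS-bla HEK293T (GripTite) cells carrying a UAS-driven beta-lactamase reporter, in medium with 2% charcoal-stripped FBS, were exposed to compounds for 16 hr at 37C; LiveBLAzer B/G FRET substrate was then added and fluorescence read after 2 hours at room temperature.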
% is set by controls: 0 for no effect and ±100 for the full control effect.

Sequence of Estrogen receptor beta (Homo sapiens) (Q92731 whole entry, looked up): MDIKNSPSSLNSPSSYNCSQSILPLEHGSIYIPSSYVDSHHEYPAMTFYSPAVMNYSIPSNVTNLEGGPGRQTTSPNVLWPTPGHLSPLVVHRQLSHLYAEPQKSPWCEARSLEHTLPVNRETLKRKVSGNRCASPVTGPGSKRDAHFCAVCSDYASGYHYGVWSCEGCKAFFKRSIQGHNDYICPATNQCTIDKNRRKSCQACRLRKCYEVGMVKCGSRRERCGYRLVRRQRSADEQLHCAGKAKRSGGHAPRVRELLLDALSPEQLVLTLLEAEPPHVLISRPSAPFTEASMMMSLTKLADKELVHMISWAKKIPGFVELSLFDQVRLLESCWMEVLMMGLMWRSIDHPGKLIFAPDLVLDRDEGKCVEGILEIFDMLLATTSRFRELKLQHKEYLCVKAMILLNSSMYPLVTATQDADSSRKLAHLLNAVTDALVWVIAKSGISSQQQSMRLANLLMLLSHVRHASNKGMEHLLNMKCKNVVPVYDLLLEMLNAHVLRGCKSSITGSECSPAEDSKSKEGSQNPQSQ

Point of comparison: `NC(=O)c1cn(Cc2c(F)cccc2F)nn1`, “activation” value 0.771%. Against it:
- CCOC(=O)Nc1ccc(NCc2ccc(F)cc2)nc1N — lower, -4.52%
- CCCCC(CC)COC(=O)c1ccccc1O (stereo not given) — lower, -1.33%
- O=C1NC(=O)[C@@]2(CCOc3ccc(F)cc32)N1 — higher, 7.91%
- CCO/C([O-])=N/c1c[n+](N2CCOCC2)no1 — lower, 0.208%
- O=c1[nH]c(=O)n([C@H]2C[C@H](O)[C@@H](CO)O2)cc1I — lower, -0.117%
- CC(C)CCCC(C)N (stereo not given) — lower, -0.372%
- Nc1c[n+](N2CCOCC2)no1 — higher, 5.19%
- CC1(C)CO[C@@H](CC(=O)O)CN1 — higher, 3.56%
- CCCN(CCC)CCc1cccc2c1CC(=O)N2 — lower, 0.0824%
- CCOC(=O)c1cccc(N)c1 — higher, 6.04%
- COc1cc(C(=O)N2CCCCCCC2)cc(OC)c1OC — lower, -0.685%
- Cc1cc2c(cc1S(N)(=O)=O)S(=O)(=O)CCC2 — higher, 5.56%
- C[C@H](NC(CCc1ccccc1)C(=O)O)C(=O)N1CCC[C@H]1C(=O)O (stereo not given in full) — higher, 1.97%
- COc1ccccc1OCC(O)CN1CCN(CC(=O)Nc2c(C)cccc2C)CC1 (stereo not given) — higher, 5.83%
- CN1CCC(=C2c3ccccc3CC(=O)c3sccc32)CC1 — lower, -3.52%
- Nc1cc(=O)[nH]c(N)n1 — lower, 0.0955%
- CO/N=C(/C(=O)N[C@@H]1C(=O)N2C(C(=O)OCOC(=O)C(C)(C)C)=C(C)CS[C@H]12)c1csc(N)n1 — lower, -0.516%

Point of comparison: `CC(C)NCC(O)c1ccc(NS(C)(=O)=O)cc1` (stereo not given), “activation” value 0.42% [at 92.4 µM]. Against it:
- NC(=O)Nc1ccccc1 — lower, -0.149% [at 92.4 µM]
- CC/C=C\CC/C=C/C(OCC)OCC — higher, 7.94% [at 92.4 µM]
- CC/C=C\CCOC(C)=O — higher, 10.3% [at 92.4 µM]
- CC(C)=CCCC(C)CC(=O)O (stereo not given) — higher, 9.64% [at 92.4 µM]
- COC(C)(C)CCCC(C)CC=O (stereo not given) — lower, -0.354% [at 92.4 µM]
- O=C[C@H](O)[C@@H](O)[C@H](O)[C@H](O)CO — higher, 6.31% [at 92.4 µM]
- CCCCOCCOCCOCCCC — lower, 0.336% [at 92.4 µM]
- CCCCCCCCCCCCCCCCC — lower, -0.126% [at 92.4 µM]
- CCC(=O)OC(C)c1ccccc1 (stereo not given) — lower, -2.22% [at 92.4 µM]
- C1CN(CCOCCN2CCOCC2)CCO1 — lower, 0.0252% [at 92.4 µM]
- CCOC(=O)C(=O)OCC — lower, -2.26% [at 92.4 µM]
- COCCCOCCCOC — lower, -2.66% [at 92.4 µM]

With `COC(=O)C1=C(C)NC(C)=C(C(=O)OC)C1c1ccccc1[N+](=O)[O-]` the outcome was “inactive”.
For `O=c1n(CCO)c(=O)n(CCO)c(=O)n1CCO`, the outcome was “inactive”.
In the case of `O=C1CCCCCCCCCCCN1`, the outcome is reported as “inactive”.

`CCCCCCCCCCCCCC=O` showed an activation of 5.64% [at 8.39 µM].

biological target: Estrogen receptor beta (Homo sapiens) (UniProt Q92731); experiment: qHTS assay to identify small molecule antagonists of the estrogen receptor beta (ER-beta) signaling pathway (AID 1259378; active = well fitted inhibition curve with a large enough effect in the signal ratio in the repeat runs, not every such curve was filed as active; the % refers to the signal ratio); details: ER-beta-UAS-bla HEK293T, beta-lactamase FRET ratio, 16 h; series mostly up to 92.4 µM; activity, negative = inhibition: at the top concentration
Procedure, shortened: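 ER-beta-UAS-bla HEK293T cells in 2% charcoal-stripped FBS medium treated with compound plus 1nM final 17-beta-estradiol for 16 hr at 37C. Beta-lactamase reporter read by FRET substrate fluorescence after 2 hours at room temperature.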

Point of comparison: `NC(=O)c1cn(Cc2c(F)cccc2F)nn1`, “activity, negative = inhibition” value -3.43% [at 42.5 µM]. Against it:
- CCOC(=O)Nc1ccc(NCc2ccc(F)cc2)nc1N — higher, -2.03% [at 42.5 µM]
- CCCCC(CC)COC(=O)c1ccccc1O (stereo not given) — higher, 2.55% [at 42.5 µM]
- O=C1NC(=O)[C@@]2(CCOc3ccc(F)cc32)N1 — higher, 22.1% [at 42.5 µM]
- CCO/C([O-])=N/c1c[n+](N2CCOCC2)no1 — higher, 0.2% [at 42.5 µM]
- COC(=O)C1=C(C)NC(C)=C(C(=O)OC)C1c1ccccc1[N+](=O)[O-] — lower, -9.47% [at 42.5 µM]
- O=c1[nH]c(=O)n([C@H]2C[C@H](O)[C@@H](CO)O2)cc1I — higher, 6.1% [at 42.5 µM]
- CC(C)CCCC(C)N (stereo not given) — higher, 17.2% [at 42.5 µM]
- Nc1c[n+](N2CCOCC2)no1 — higher, 2.42% [at 42.5 µM]
- CC1(C)CO[C@@H](CC(=O)O)CN1 — higher, 5.44% [at 42.5 µM]
- CCCN(CCC)CCc1cccc2c1CC(=O)N2 — higher, 17.8% [at 42.5 µM]
- CCOC(=O)c1cccc(N)c1 — higher, 20.1% [at 42.5 µM]
- COc1cc(C(=O)N2CCCCCCC2)cc(OC)c1OC — lower, -8.29% [at 42.5 µM]
- Cc1cc2c(cc1S(N)(=O)=O)S(=O)(=O)CCC2 — higher, -0.0296% [at 42.5 µM]
- C[C@H](NC(CCc1ccccc1)C(=O)O)C(=O)N1CCC[C@H]1C(=O)O (stereo not given in full) — higher, 16.4% [at 42.5 µM]
- COc1ccccc1OCC(O)CN1CCN(CC(=O)Nc2c(C)cccc2C)CC1 (stereo not given) — higher, 1.62% [at 42.5 µM]
- CN1CCC(=C2c3ccccc3CC(=O)c3sccc32)CC1 — lower, -5% [at 42.5 µM]
- Nc1cc(=O)[nH]c(N)n1 — higher, 3.54% [at 42.5 µM]
- CO/N=C(/C(=O)N[C@@H]1C(=O)N2C(C(=O)OCOC(=O)C(C)(C)C)=C(C)CS[C@H]12)c1csc(N)n1 — higher, 15.5% [at 42.5 µM]

Point of comparison: `CCC(=O)OC(C)c1ccccc1` (stereo not given), “activity, negative = inhibition” value 19.9%. Against it:
- NC(=O)Nc1ccccc1 — lower, 8.77%
- CC/C=C\CC/C=C/C(OCC)OCC — lower, -13.5%
- CC/C=C\CCOC(C)=O — lower, 11.6%
- CC(C)=CCCC(C)CC(=O)O (stereo not given) — lower, 1.2%
- COC(C)(C)CCCC(C)CC=O (stereo not given) — lower, 1.36%
- O=C[C@H](O)[C@@H](O)[C@H](O)[C@H](O)CO — lower, 14.7%
- CCCCOCCOCCOCCCC — lower, -2.16%
- O=c1n(CCO)c(=O)n(CCO)c(=O)n1CCO — lower, -0.791%
- CCCCCCCCCCCCCCCCC — lower, -0.878%
- CC(C)NCC(O)c1ccc(NS(C)(=O)=O)cc1 (stereo not given) — lower, 2.52%
- C1CN(CCOCCN2CCOCC2)CCO1 — lower, -5.54%
- CCOC(=O)C(=O)OCC — lower, 1.53%
- COCCCOCCCOC — higher, 23.5%

In the case of `O=C1CCCCCCCCCCCN1`, the outcome is reported as “inactive”.

Work on `CCCCCCCCCCCCCC=O` yielded an activity, negative = inhibition of -23.6% [at 8.39 µM].

system: not listed separately; experiment: qHTS assay to identify small molecule agonists of the androgen receptor (AR) signaling pathway in the presence of an antagonist - cell viability counter screen (AID 1259379); details: MDA-kb2 viability, CellTiter-Fluor, 16 h; series mostly up to 92.4 µM; activity change, negative = cytotoxicity: at the top concentration;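 note: MDA-kb2 human breast cancer cells carrying an MMTV luciferase reporter; nearly all actives have a fitted effect of over 25% in size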
Procedure, shortened: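 Cytotoxicity is assessed by CellTiter-Fluor in MDA-kb2 cells carrying an MMTV-driven luciferase reporter. Cells receive 3.0uM nilutamide plus compounds at 15 concentrations and incubate 16 hr at 37C without CO2 before fluorescence reading.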

Point of comparison: `CC(C)CCCC(C)N` (stereo not given), “activity change, negative = cytotoxicity” value 2.73% [at 42.5 µM]. Against it:
- CCOC(=O)Nc1ccc(NCc2ccc(F)cc2)nc1N — lower, 0.77% [at 42.5 µM]
- CCCCC(CC)COC(=O)c1ccccc1O (stereo not given) — lower, 0.0333% [at 42.5 µM]
- O=C1NC(=O)[C@@]2(CCOc3ccc(F)cc32)N1 — higher, 4.51% [at 42.5 µM]
- CCO/C([O-])=N/c1c[n+](N2CCOCC2)no1 — lower, 0.793% [at 42.5 µM]
- COC(=O)C1=C(C)NC(C)=C(C(=O)OC)C1c1ccccc1[N+](=O)[O-] — lower, -1.23% [at 42.5 µM]
- O=c1[nH]c(=O)n([C@H]2C[C@H](O)[C@@H](CO)O2)cc1I — lower, 2.12% [at 42.5 µM]
- Nc1c[n+](N2CCOCC2)no1 — lower, -1.63% [at 42.5 µM]
- CC1(C)CO[C@@H](CC(=O)O)CN1 — higher, 10.6% [at 42.5 µM]
- CCCN(CCC)CCc1cccc2c1CC(=O)N2 — higher, 3.17% [at 42.5 µM]
- CCOC(=O)c1cccc(N)c1 — lower, 1.48% [at 42.5 µM]
- COc1cc(C(=O)N2CCCCCCC2)cc(OC)c1OC — lower, -0.297% [at 42.5 µM]
- Cc1cc2c(cc1S(N)(=O)=O)S(=O)(=O)CCC2 — higher, 4.71% [at 42.5 µM]
- C[C@H](NC(CCc1ccccc1)C(=O)O)C(=O)N1CCC[C@H]1C(=O)O (stereo not given in full) — lower, 0.119% [at 42.5 µM]
- COc1ccccc1OCC(O)CN1CCN(CC(=O)Nc2c(C)cccc2C)CC1 (stereo not given) — lower, 0.312% [at 42.5 µM]
- CN1CCC(=C2c3ccccc3CC(=O)c3sccc32)CC1 — lower, -2.28% [at 42.5 µM]
- Nc1cc(=O)[nH]c(N)n1 — lower, -1.31% [at 42.5 µM]
- NC(=O)c1cn(Cc2c(F)cccc2F)nn1 — higher, 4.39% [at 42.5 µM]
- CO/N=C(/C(=O)N[C@@H]1C(=O)N2C(C(=O)OCOC(=O)C(C)(C)C)=C(C)CS[C@H]12)c1csc(N)n1 — lower, 0.489% [at 42.5 µM]

Point of comparison: `CCCCOCCOCCOCCCC`, “activity change, negative = cytotoxicity” value 0.064%. Against it:
- NC(=O)Nc1ccccc1 — lower, -2.31%
- CC/C=C\CC/C=C/C(OCC)OCC — lower, -6.77%
- CC/C=C\CCOC(C)=O — higher, 1.98%
- CC(C)=CCCC(C)CC(=O)O (stereo not given) — higher, 1.79%
- COC(C)(C)CCCC(C)CC=O (stereo not given) — higher, 3.14%
- O=C[C@H](O)[C@@H](O)[C@H](O)[C@H](O)CO — higher, 3.9%
- CCCCCCCCCCCCCCCCC — lower, -1.66%
- CCC(=O)OC(C)c1ccccc1 (stereo not given) — lower, -1.88%
- CC(C)NCC(O)c1ccc(NS(C)(=O)=O)cc1 (stereo not given) — lower, -0.107%
- C1CN(CCOCCN2CCOCC2)CCO1 — higher, 0.866%
- CCOC(=O)C(=O)OCC — higher, 4.34%
- COCCCOCCCOC — lower, -0.239%

In the case of `O=c1n(CCO)c(=O)n(CCO)c(=O)n1CCO`, the Potency is reported as “inactive”.
In the case of `O=C1CCCCCCCCCCCN1`, the Potency is reported as “inactive”.

Work on `CCCCCCCCCCCCCC=O` yielded an activity change, negative = cytotoxicity of -0.261% [at 8.39 µM].

Reference: PubChem BioAssay (Tox21)
